Experimental data published in ChEMBL document CHEMBL3988442, “University of Dundee, Small-Polar-MMV Screening Library” (2021).
For some assays here: Potency and affinity values are given separately.

Assays:
Parameters in all cases: scale not given: direction of the effect not stated beside the values
[1] = target: Protein translocase subunit SecA (Escherichia coli (strain K12)) (UniProt P10408); assay: Assay to Identify E. coli SecA ATPase Inhibitors; format: functional; conditions: 30 µM
[2] = target: T1, Ubiquitin-activating enzyme e1, putative (Leishmania donovani (strain BPK282A1)) (UniProt E9BSI1); assay: Leishmania donovani Ubiquitin Activating Enzyme (LdE1); format: functional; conditions: 30 µM
T1 sequence (whole entry): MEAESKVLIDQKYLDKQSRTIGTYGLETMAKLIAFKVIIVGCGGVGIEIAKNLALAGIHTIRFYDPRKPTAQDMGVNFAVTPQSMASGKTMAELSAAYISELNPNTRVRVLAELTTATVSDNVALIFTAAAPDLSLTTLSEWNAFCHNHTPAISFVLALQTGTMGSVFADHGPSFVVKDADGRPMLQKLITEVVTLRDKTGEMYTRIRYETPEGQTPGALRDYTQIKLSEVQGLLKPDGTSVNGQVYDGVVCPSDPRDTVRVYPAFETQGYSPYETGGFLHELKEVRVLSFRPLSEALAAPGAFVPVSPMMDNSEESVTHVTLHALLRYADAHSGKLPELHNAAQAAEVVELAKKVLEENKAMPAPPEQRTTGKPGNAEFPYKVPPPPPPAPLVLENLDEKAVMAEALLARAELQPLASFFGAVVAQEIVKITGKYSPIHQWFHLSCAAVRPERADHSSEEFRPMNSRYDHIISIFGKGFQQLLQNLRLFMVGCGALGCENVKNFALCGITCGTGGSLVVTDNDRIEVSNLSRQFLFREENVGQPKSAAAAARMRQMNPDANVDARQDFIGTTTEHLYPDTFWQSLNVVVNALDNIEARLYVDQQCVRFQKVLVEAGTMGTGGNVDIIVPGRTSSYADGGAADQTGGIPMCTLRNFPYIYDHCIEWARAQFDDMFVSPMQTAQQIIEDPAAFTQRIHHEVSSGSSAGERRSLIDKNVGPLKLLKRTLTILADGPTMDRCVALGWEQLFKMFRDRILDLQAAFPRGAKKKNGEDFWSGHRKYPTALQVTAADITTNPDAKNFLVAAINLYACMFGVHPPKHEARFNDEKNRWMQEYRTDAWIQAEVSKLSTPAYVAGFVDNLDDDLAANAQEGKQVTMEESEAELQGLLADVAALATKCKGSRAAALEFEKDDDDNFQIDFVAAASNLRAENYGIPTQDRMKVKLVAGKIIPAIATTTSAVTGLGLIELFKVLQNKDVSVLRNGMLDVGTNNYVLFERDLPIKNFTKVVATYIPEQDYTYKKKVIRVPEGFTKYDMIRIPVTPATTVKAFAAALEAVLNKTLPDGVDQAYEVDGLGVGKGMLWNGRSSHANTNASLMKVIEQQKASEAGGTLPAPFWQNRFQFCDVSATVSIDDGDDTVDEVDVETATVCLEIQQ

[3] = target: AMP-activated protein kinase, AMPK (Homo sapiens) (UniProt P54646+O43741+P54619+Q9UGJ0+Q9Y478+Q13131+Q9UGI9); assay: AMP-dependent Kinase enzyme assay. An in vitro enzyme assay that detects ADP turnover that is directly proportional to AMPK activity. This uses naive AMPK that is activated during the assay with MK-8722; format: functional; conditions: 30 µM
[4] = target: Sialic acid-binding Ig-like lectin 9 (Homo sapiens) (UniProt Q9Y336); assay: Hs-Siglec9 ALPHAscreen SOP 20170721; conditions: 10 µM
Sialic acid-binding Ig-like lectin 9 (Homo sapiens), sequence (Q9Y336 whole entry): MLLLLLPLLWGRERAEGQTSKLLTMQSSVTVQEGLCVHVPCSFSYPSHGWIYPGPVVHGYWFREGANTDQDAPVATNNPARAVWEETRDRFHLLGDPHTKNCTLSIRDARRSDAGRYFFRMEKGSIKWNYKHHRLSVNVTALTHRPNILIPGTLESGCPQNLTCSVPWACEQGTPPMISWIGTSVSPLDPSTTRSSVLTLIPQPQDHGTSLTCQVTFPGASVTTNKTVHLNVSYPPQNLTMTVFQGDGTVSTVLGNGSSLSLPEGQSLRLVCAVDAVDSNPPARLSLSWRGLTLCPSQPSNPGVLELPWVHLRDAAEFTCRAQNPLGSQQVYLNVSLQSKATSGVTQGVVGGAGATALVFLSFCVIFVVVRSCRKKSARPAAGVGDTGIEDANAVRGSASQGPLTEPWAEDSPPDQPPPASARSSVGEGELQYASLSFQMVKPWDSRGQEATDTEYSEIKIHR

Trypanosoma cruzi = assay: Trypanosoma cruzi phosphomannomutase and mannose-1-phosphate guanylyltransferase assay; format: functional; conditions: 10 µM
[5] = target: T2, Arginase-2, mitochondrial (Homo sapiens) (UniProt P78540); assay: in vitro enzyme assay to detect the production of urea directly proportional to the activity of Arginase II; format: functional; conditions: 33.3 µM; further: in the data most compounds retested in dose-response had high values
T2 sequence (whole entry): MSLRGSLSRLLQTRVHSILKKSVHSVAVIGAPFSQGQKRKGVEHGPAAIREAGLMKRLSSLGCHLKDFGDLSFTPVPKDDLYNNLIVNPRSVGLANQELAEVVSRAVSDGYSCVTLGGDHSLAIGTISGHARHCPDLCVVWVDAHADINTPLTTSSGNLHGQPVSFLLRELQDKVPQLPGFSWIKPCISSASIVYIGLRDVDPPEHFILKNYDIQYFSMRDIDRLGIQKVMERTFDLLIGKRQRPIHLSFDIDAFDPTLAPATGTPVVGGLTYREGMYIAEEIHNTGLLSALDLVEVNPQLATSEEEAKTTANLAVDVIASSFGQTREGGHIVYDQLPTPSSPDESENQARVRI

[6] = target: T3, Proteasome subunit beta (Trypanosoma cruzi) (UniProt O96673); assay: Trypanosoma cruzi proteasome chymotrypsin-like activity (TcProtChymo) assay.; further: in the data most compounds retested in dose-response had high values; format: functional; conditions: 9.37 µM
T3 sequence (whole entry): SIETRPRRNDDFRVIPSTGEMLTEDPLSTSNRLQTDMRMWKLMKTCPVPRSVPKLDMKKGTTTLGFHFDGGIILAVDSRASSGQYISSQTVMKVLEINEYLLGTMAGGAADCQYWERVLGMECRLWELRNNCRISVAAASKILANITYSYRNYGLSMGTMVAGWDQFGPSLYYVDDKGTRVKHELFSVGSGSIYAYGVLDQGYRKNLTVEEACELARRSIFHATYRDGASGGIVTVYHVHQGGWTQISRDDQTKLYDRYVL

Homo sapiens = species: Homo sapiens; assay: To identify inhibition of the IFN signalling (Jak-Stat) pathway via expression of an eGFP reporter gene under the control of an IFN-stimulated response element (ISRE) containing MxA promoter.; format: functional; conditions: 30 µM
[7] = target: T4, Tyrosyl-tRNA synthetase, putative (Trypanosoma cruzi (strain CL Brener)) (UniProt Q4DSP6); assay: Trypanosoma cruzi tyrosyl tRNA synthetase (TcYRS) _High Tyrosine SOP; format: functional; conditions: 30 µM; further: in the data most compounds retested in dose-response had high values
T4 sequence (whole entry): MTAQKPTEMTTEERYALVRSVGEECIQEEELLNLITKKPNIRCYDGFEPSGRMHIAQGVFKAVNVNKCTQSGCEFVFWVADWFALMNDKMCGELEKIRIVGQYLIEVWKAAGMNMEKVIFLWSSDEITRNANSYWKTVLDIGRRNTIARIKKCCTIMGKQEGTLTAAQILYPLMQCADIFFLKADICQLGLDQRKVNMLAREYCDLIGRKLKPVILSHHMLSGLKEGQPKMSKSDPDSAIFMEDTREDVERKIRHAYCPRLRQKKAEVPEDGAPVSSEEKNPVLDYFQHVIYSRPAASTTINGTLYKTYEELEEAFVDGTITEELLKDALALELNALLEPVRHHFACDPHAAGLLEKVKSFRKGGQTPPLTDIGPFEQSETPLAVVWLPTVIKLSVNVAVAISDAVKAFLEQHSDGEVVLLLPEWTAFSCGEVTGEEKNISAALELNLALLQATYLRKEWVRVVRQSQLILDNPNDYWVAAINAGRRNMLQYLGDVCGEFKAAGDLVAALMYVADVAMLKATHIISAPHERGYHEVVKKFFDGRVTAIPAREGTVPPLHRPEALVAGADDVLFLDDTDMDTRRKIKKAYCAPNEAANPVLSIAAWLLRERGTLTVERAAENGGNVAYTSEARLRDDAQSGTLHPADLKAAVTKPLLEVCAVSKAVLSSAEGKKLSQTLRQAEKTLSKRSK

[8] = target: T4, Tyrosyl-tRNA synthetase, putative (Trypanosoma cruzi (strain CL Brener)); assay: Trypanosoma cruzi tyrosyl tRNA synthetase (TcYRS) SOP; format: functional; conditions: 30 µM
[9] = target: Chromo domain-containing protein 1 (Saccharomyces cerevisiae (strain ATCC 204508 / S288c) (Baker's yeast)) (UniProt P32657); assay: ScCHD-1 Enzyme Inhibition Assay; format: functional; conditions: 30 µM; further: in the data most compounds retested in dose-response had high values
Chromo domain-containing protein 1 (Saccharomyces cerevisiae (strain ATCC 204508 / S288c) (Baker's yeast)), sequence (P32657 whole entry, the tested form may be a part): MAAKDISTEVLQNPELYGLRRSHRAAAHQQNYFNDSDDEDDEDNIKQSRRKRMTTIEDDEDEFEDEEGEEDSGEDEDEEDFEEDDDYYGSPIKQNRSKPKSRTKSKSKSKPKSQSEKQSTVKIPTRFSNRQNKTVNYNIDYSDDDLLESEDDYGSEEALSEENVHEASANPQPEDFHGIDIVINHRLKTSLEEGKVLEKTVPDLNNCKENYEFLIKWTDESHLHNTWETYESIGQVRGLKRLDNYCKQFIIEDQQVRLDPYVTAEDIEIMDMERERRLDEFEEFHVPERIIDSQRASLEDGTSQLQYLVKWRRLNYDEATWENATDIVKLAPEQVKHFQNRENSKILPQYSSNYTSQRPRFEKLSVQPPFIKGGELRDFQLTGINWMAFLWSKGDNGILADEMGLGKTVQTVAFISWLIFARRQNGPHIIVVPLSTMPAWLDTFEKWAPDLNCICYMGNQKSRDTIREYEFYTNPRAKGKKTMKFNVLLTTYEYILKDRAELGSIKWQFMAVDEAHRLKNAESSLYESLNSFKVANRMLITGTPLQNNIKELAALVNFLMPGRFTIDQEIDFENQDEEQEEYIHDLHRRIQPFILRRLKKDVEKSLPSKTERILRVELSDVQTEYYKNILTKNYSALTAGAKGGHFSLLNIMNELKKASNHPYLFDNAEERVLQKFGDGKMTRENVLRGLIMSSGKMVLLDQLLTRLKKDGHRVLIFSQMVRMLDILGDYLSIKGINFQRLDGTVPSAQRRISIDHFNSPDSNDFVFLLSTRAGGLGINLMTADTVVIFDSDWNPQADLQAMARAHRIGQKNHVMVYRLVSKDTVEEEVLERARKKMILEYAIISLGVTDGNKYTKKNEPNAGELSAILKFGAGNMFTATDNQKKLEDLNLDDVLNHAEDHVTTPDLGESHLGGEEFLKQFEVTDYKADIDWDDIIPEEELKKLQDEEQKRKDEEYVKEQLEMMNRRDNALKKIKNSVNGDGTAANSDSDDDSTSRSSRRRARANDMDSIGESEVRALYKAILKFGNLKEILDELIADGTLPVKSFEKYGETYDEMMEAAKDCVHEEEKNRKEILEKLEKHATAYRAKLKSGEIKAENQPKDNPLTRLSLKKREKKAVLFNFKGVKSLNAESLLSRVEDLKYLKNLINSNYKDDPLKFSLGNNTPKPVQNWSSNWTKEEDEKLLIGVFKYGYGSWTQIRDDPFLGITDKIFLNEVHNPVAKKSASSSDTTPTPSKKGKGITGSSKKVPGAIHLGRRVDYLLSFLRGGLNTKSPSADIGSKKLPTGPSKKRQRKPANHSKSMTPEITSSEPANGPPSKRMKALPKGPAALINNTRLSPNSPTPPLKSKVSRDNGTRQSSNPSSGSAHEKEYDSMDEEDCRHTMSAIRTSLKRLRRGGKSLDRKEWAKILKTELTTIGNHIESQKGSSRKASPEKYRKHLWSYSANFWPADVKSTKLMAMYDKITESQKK

Protein translocase subunit SecA (Escherichia coli (strain K12)), sequence (P10408 whole entry): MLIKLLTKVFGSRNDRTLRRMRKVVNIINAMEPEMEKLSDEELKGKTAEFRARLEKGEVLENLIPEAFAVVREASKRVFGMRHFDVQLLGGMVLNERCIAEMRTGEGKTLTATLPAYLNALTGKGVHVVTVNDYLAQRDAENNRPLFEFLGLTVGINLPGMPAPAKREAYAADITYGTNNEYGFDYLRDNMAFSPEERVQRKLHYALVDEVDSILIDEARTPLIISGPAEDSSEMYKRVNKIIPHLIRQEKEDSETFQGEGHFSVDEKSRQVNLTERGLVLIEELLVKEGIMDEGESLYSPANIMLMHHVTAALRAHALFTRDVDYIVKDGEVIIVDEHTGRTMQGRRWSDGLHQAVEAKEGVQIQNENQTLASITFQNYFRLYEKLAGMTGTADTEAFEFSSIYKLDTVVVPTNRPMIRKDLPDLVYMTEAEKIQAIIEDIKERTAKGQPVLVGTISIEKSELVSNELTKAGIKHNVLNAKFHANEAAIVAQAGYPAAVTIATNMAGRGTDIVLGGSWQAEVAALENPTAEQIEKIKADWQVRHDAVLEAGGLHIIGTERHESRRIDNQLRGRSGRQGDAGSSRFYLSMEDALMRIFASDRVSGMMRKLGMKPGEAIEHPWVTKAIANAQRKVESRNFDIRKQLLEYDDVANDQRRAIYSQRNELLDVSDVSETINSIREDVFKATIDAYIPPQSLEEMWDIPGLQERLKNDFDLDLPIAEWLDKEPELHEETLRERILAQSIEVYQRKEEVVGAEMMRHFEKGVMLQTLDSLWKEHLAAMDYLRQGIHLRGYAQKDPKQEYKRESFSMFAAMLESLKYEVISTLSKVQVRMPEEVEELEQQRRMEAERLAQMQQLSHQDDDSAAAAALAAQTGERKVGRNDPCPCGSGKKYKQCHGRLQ

| Compound | Percent Effect [1] [%] | Percent Effect [2] [%] | Percent Effect [3] [%] | Percent Effect [4] [%] | Percent Effect (Trypanosoma cruzi) [%] | Percent Effect [5] [%] | Percent Effect [6] [%] | Percent Effect (Homo sapiens) [%] | Percent Effect [7] [%] | Percent Effect [8] [%] | Percent Effect [9] [%] |
| --- | --- | --- | --- | --- | --- | --- | --- | --- | --- | --- | --- |
| CCn1cc(CN(C)S(=O)(=O)c2ccc(Cl)cc2)cn1 | -0.763 | 14.7 | 0.176 | -5.16 | -1.97 | -10 | 10.3 | 15 | 4.23 | 7.69 | -9.85 |
| COCCC(=O)N1CCC2(COCc3cnc(N4CCOCC4)nc32)C1 (configuration not stated) | -4.87 | 10.7 | 18.4 | -1.98 | -5.51 | 2.1 | 8.02 | 11.9 | 0 | 6.41 | -0.906 |
| COCC1CCN(C(=O)c2cccc(S(=O)(=O)NCC3(C)COC3)c2)C1 (configuration not stated) | -8.36 | 5.41 | 0.667 | 24.4 | 1.07 | 3.23 | 1.63 | 9.82 | 6.45 | 13.6 | -4.61 |
| Cc1cccnc1NCCNC(=O)[C@H]1CNC[C@@H](C(=O)N2CCCC2)C1 | -3.94 | 2.74 | -3.43 | 8.93 | 2.38 | 0 | 10.5 | -27.6 | 5.21 | 13.6 | -4.52 |
| CCc1noc(C)c1C(=O)N(C)Cc1ncc(C)c(OC)c1C | -5.87 | 10.4 | 5.05 | -5.08 | 6.76 | 2.32 | 7.36 | 7.84 | 8.57 | 18.8 | -14.6 |
| CCC(C)CNc1ccc2oc(COC)nc2c1 (configuration not stated) | 7.14 | 32.4 | -44.5 | 7.84 | -5.08 | 6.67 | 20.9 | 42.4 | -6.93 | -11 | 4.53 |
| CCOc1ccc(-n2nnc(C(=O)O)c2-c2ccccn2)cc1 | -1.24 | 7.89 | 4.82 | -2.3 | 0.487 | 0 | 29.2 | 5.63 | 3.19 | 13 | -4.17 |
| COc1cccc2c1OCC(CNC(=O)CCCN1CCOCC1)C2 (configuration not stated) | -1.74 | 5.41 | -7.92 | 19.8 | 2.05 | -0.248 | 13.1 | 11.9 | 8.6 | 18.5 | -5.59 |
| CC(C)CCN1CCC2(CC1)CN(C(=O)c1cnccn1)CCO2 | -4.82 | 2.67 | 2.65 | 7.36 | 0.772 | -57.9 | 0.855 | -13.7 | 4.17 | 12.5 | -3.24 |
| Cc1ccc(C)c(OC2CCN(C(=O)c3ccc(O)nc3)CC2)c1 | -1.92 | 15.8 | -2.4 | 7.02 | 3.76 | 0.383 | 17.5 | 10.8 | 8.33 | 21.9 | -11.2 |
| CCNC(=O)c1ccoc1CN1c2ccccc2CC1C (configuration not stated) | -3.54 | 2.74 | 7.91 | 9.27 | -3.97 | 2.4 | 12.4 | 5.41 | 4.17 | 11.1 | 1.31 |
| CCN(CC)C(=O)c1ccc(-c2ccsc2)nc1C | -1.54 | 6.94 | 5.62 | -7.86 | -4.37 | -0.442 | 25.3 | -1.98 | 4.21 | 5.13 | -1.47 |
| Cc1cc(C(=O)N2CCCC(n3ccnc3C)C2)c(C)s1 (configuration not stated) | -3.98 | -5.26 | 5.18 | -0.508 | 6.52 | 0 | 1.44 | 13.2 | 1.06 | 2.6 | -2.55 |
| COc1ccc(OC)c(NC(=O)c2nc3ccccc3n(C)c2=O)c1 | 1.79 | -15.6 | 3.42 | -2.14 | 0.888 | 3.23 | 9.22 | 3.54 | 1.06 | 14.1 | -7.41 |
| O=S(=O)(c1cccnc1)N1CCN(CCn2ccnc2)CC1 | -4.58 | 5.48 | -1.26 | 0.536 | -8.81 | -0.455 | 11.7 | -0.863 | 5.38 | 12.5 | -5.5 |
| COc1ccc(-n2ccc(C(=O)NCCN3CCCCC3C)n2)cc1 (configuration not stated) | -5.51 | -8.11 | -13.2 | 18.1 | 4.62 | -6.01 | 1.62 | -11.9 | 1.48 | 16.1 | -12.9 |
| CC(O)CN1CCN(C(=O)c2cnn(-c3ccc(Cl)cc3)c2)CC1 (configuration not stated) | -8.22 | 5.33 | -3.17 | 23.3 | 6.13 | 5.21 | 11 | 7.52 | 1.64 | 8.64 | -3.32 |
| O=C(N1CCCO1)[C@@]12CCO[C@@H]1CCN(Cc1ccccc1)C2 | -2.49 | 2.67 | -2.01 | 8.06 | -4.25 | -22.8 | 6.67 | 0.724 | 4.17 | 10 | -6.13 |
| CCN(c1ccc(C(=O)NCCCN2CCCC2)cc1)S(=O)(=O)CC | -0.13 | 5.26 | -1.17 | -1.94 | -9.83 | -7.1 | 14.1 | -5.53 | 4.25 | 7.79 | -3.78 |
| Cc1cc(-c2cnc(NC3CC3)nc2-c2ccc(C)o2)on1 | -1.85 | 13.3 | 55.8 | 7.93 | 3.54 | -0.233 | 2.56 | 20.4 | 2.13 | 14.1 | -7.02 |
| c1cncc(COCc2nnc3n2CCN(Cc2ccsc2)C3)c1 | -1.63 | 13 | 2.4 | 6.44 | -2.26 | -23.4 | 19.6 | 25 | 3.23 | 8.64 | -2.81 |
| O=C(CCOc1cccc(F)c1)N1CCCC(n2cncn2)C1 (configuration not stated) | -2.79 | 1.27 | 7.42 | 3.23 | -1.95 | 4.95 | 6 | 2.52 | 2.08 | 7.59 | -10.2 |
